# Laboratory results from PubChem BioAssay (EPA / NIEHS).
# Where “and” joins values, the source holds several entries; their conditions need not be identical. Equal values may be shown once. Results filed as inconclusive are left out. Where a structure was tested more than once in an assay, its records may differ in their call. Calls of active or inactive are those of the source. The calls were made as follows, unless noted: active = hit-call score of the fitted dose curve at least 0.9, where 1 is the maximum; inactive = score below 0.9.
# Assays:
# [1] = biological target: Retinoic acid receptor RXR-alpha (Homo sapiens) (UniProt P19793); assay: OT_NURR1_NURR1RXRa_0480: Odyssey Thera (OT) 8-hour HEK293T Protein Complementation Assay for Nurr1/retinoid X receptor (RXR) (AID 2283385; active = hit-call score of the fitted dose curve at least 0.9, where 1 is the maximum)
# Procedure, shortened: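 Interaction of Nurr1 with RXRα read as reconstituted reporter fluorescence in a HEK293T fragment-complementation system, 8 h post-treatment; increase over DMSO baseline analysed.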
# [2] = biological target: Retinoic acid receptor RXR-alpha (Homo sapiens) (UniProt P19793); assay: OT_NURR1_NURR1RXRa_1440: Odyssey Thera (OT) 24-hour HEK293T Protein Complementation Assay for Nurr1/retinoid X receptor (RXR) (AID 2283386; active = hit-call score of the fitted dose curve at least 0.9, where 1 is the maximum)
# Procedure, shortened: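 Gain in fluorescence, fitted relative to DMSO, reflects Nurr1–RXRα association in HEK293T cells after 24 h dosing. Bait and prey are each linked to a reporter-protein fragment that reassembles on interaction.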
# [3] = biological target: Peroxisome proliferator-activated receptor gamma (Homo sapiens) (UniProt P37231); assay: OT_PPARg_PPARgSRC1_0480: Odyssey Thera (OT) 8-hour Protein-Complementation Assay for Peroxisome Proliferator-activated Receptor Gamma / SRC-1 Co-activator (AID 2283387; active = hit-call score of the fitted dose curve at least 0.9, where 1 is the maximum;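 also: nuclear to cytoplasmic split Venus YFP fluorescence ratio reporting PPARg SRC-1 interaction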)
# Procedure, shortened: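 Protein-fragment complementation of split Venus YFP reports PPARg/SRC-1 interaction in HEK293T (transfected 48 h before treatment), exposed 8 h. Readout: N/C fluorescence ratio at 488 nm from imaging, Draq5 for segmentation, positive fit relative to DMSO.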
# [4] = biological target: Peroxisome proliferator-activated receptor gamma (Homo sapiens) (UniProt P37231); assay: OT_PPARg_PPARgSRC1_1440: Odyssey Thera (OT) 24-hour Protein-Complementation Assay for Peroxisome Proliferator-activated Receptor Gamma/ SRC-1 Co-activator (AID 2283388; active = hit-call score of the fitted dose curve at least 0.9, where 1 is the maximum;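 also: nuclear to cytoplasmic ratio of reconstituted Venus YFP fluorescence in fixed imaged cells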)
# Procedure, shortened: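 Readout is the 488 nm N/C fluorescence ratio from fixed, Draq5-stained HEK293T cells after 24 h compound exposure. Cells carried transiently transfected PPARg and SRC-1 fused to Venus fragments, transfected 48 h before treatment.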
# [5] = CEETOX_H295R_OHPREG: CeeTox H295R High-throughput Steroidogenesis Assay for OH-Pregnenolone (OHPREG) (AID 2283434); details: actives raise or lower the signal
# Procedure, shortened: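 Readout: HPLC-MS/MS of 17alpha-hydroxypregnenolone in medium after 48 h chemical exposure of H295R cells pretreated with forskolin. Values fitted bidirectionally relative to DMSO; chemicals reducing viability to 20–70% were retested after 10-fold dilution.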
# [6] = CEETOX_H295R_OHPROG: CeeTox H295R High-throughput Steroidogenesis Assay for OH-Progesterone (OHPROG) (AID 2283435); details: actives raise or lower the signal
# Procedure, shortened: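 Medium steroid levels read by LC-MS/MS after 48 h chemical treatment (0.1% DMSO) of human adrenal H295R cells that had been forskolin-primed (10 uM, 48 h). Gain or loss fitted against DMSO; MTT cytotoxicity checked per well.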
# [7] = CEETOX_H295R_ESTRADIOL: CeeTox H295R High-throughput Steroidogenesis Assay for Estradiol (AID 2283440); details: actives raise or lower the signal;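 also: estradiol secreted into medium quantified by LC-MS/MS after dansyl derivatisation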
# Procedure, shortened: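 Estradiol in spent medium measured by LC-MS/MS after dansyl chloride derivatisation. Forskolin-primed (10 uM, 48 h) human adrenal H295R cells received test chemical 48 h at 0.1% DMSO; concentrations lowered until MTT viability >/=70%.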
# [8] = CEETOX_H295R_PROG: CeeTox H295R High-throughput Steroidogenesis Assay for Progesterone (PROG) (AID 2283442); details: actives raise or lower the signal;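 as to AC50: human H295R adrenal cells primed with 10 µM forskolin before dosing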
# Procedure, shortened: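 Progesterone secreted by human H295R cells was measured by LC-MS/MS following 48 h chemical exposure at 0.1% DMSO, preceded by 48 h forskolin (10 uM) stimulation. Same-well MTT viability; cytotoxic concentrations diluted 10- or 100-fold and retested.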
# [9] = read-out: Fatty acid synthase (Homo sapiens) (UniProt P49327); assay: LTEA_HepaRG_FASN: Life Technologies and Expression Analysis (LTEA) Assay for Fatty Acid Synthase (FASN) using HepaRG (AID 2283448); details: mRNA level, 48 h; actives raise or lower the signal;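 as to AC50: differentiated human HepaRG liver cells in serum-free induction medium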
# Procedure, shortened: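 FASN transcript measured by TaqMan qRT-PCR, normalised to three housekeeping genes, after 48 h chemical exposure of HepaRG cells. Eight-point half-log series from 100 uM in 0.5% DMSO, duplicates; gain or loss fitted against vehicle.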
# [10] = read-out: Cyclin D2 (CCND2), CCND2 (gene 894); assay: LTEA_HepaRG_CCND2: Life Technologies and Expression Analysis (LTEA) Assay for Cyclin D2 (CCND2) using HepaRG (AID 2283449); details: mRNA level, 48 h; actives raise or lower the signal;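 also: CCND2 transcript measured by TaqMan qRT-PCR and normalised to three housekeeping genes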
# Procedure, shortened: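 In this HepaRG study, an eight-point concentration series (max 100 uM, 0.5% DMSO) is applied for 48 h. CCND2 mRNA change is derived by qRT-PCR normalised to ACTB, GAPDH and POLR2A.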
# [11] = read-out: Cyclin Dependent Kinase Inhibitor 1A (CDKN1A), CDKN1A (gene 1026); assay: LTEA_HepaRG_CDKN1A: Life Technologies and Expression Analysis (LTEA) Assay for Cyclin Dependent Kinase Inhibitor 1A (CDKN1A) using HepaRG (AID 2283450); details: mRNA level, 48 h; actives raise or lower the signal
# Procedure, shortened: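 Expression quantified by Fluidigm qRT-PCR with ACTB, GAPDH and POLR2A normalization, fitted bidirectionally against 0.5% DMSO. Cells: HepaRG, plated 48 h then treated 48 h in serum-free induction medium, top concentration 100 uM with half-log dilutions.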
# [12] = read-out: Cyclin D1 (CCND1), CCND1 (gene 595); assay: LTEA_HepaRG_CCND1: Life Technologies and Expression Analysis (LTEA) Assay for Cyclin D1 (CCND1) using HepaRG (AID 2283451); details: mRNA level, 48 h; actives raise or lower the signal;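 as to AC50: differentiated human HepaRG liver cells in serum-free induction medium; TaqMan qRT-PCR transcript level normalised to ACTB GAPDH and POLR2A housekeeping genes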
# Procedure, shortened: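 Expression of CCND1 was quantified by qRT-PCR on Fluidigm arrays using ACTB, GAPDH and POLR2A as reference genes. HepaRG cultures, plated 48 h beforehand, were dosed for 48 h at up to 100 uM (half-log, 8 points) in 0.5% DMSO.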
# [13] = read-out: catalase (CAT), CAT (gene 847); assay: LTEA_HepaRG_CAT: Life Technologies and Expression Analysis (LTEA) Assay for catalase (CAT) using HepaRG (AID 2283452); details: mRNA level, 48 h; actives raise or lower the signal;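 as to AC50: TaqMan qRT-PCR signal normalized to ACTB GAPDH and POLR2A housekeeping genes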
# Procedure, shortened: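 Differentiated HepaRG cells in serum-free induction medium were dosed 48 h in duplicate, eight half-log concentrations from 100 uM in 0.5% DMSO. Transcript measured by TaqMan qRT-PCR, normalised to ACTB/GAPDH/POLR2A, fitted bidirectionally against DMSO.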
# [14] = CEETOX_H295R_11DCORT: CeeTox H295R High-throughput Steroidogenesis Assay for 11-Deoxycortisol (11DCORT) (AID 2283432); details: actives raise or lower the signal
# Procedure, shortened: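 Human adrenal H295R cells were prestimulated with 10 uM forskolin for 48 h, then exposed to test chemical (0.1% DMSO final) for 48 h. Medium 11-deoxycortisol was quantified by MTBE extraction and HPLC-MS/MS; bidirectional fitting relative to DMSO.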
# [15] = CEETOX_H295R_ANDR: CeeTox H295R High-throughput Steroidogenesis Assay for Androstenedione (ANDR) (AID 2283436); details: actives raise or lower the signal
# Procedure, shortened: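 Steroidogenesis in H295R adrenal cells after 48 h dosing; androstenedione quantified by LC-MS/MS, with DMSO as negative control and baseline for bidirectional curve fitting.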
# [16] = CEETOX_H295R_CORTIC: CeeTox H295R High-throughput Steroidogenesis Assay for Corticosterone (CORTIC) (AID 2283437); details: actives raise or lower the signal;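 also: corticosterone secreted into medium quantified by mass spectrometry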
# Procedure, shortened: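 Steps: seed H295R, adhere overnight; 10 uM forskolin 48 h; replace with chemical (0.1% DMSO) 48 h; extract medium with MTBE; quantify corticosterone by HPLC-MS/MS; score bidirectionally vs DMSO.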
# [17] = CEETOX_H295R_CORTISOL: CeeTox H295R High-throughput Steroidogenesis Assay for Cortisol (AID 2283438); details: actives raise or lower the signal;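 also: cortisol secreted into medium quantified by LC-MS/MS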
# Procedure, shortened: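 Cortisol measured by HPLC-MS/MS after MTBE extraction of medium from H295R cells exposed 48 h to chemical (0.1% DMSO), following 48 h prestimulation with 10 uM forskolin. Viability assessed by MTT in the same wells.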
# [18] = CEETOX_H295R_DOC: CeeTox H295R High-throughput Steroidogenesis Assay for DOC (AID 2283439); details: actives raise or lower the signal
# Procedure, shortened: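 11-Deoxycorticosterone quantified in medium by MTBE extraction and HPLC-MS/MS after 48 h chemical exposure (0.1% DMSO) of forskolin-primed (10 uM, 48 h) H295R cells. Same-well MTT viability; data fitted bidirectionally against DMSO.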
# Chain of Retinoic acid receptor RXR-alpha (Homo sapiens) (P19793 whole entry, looked up, the tested form may be a part): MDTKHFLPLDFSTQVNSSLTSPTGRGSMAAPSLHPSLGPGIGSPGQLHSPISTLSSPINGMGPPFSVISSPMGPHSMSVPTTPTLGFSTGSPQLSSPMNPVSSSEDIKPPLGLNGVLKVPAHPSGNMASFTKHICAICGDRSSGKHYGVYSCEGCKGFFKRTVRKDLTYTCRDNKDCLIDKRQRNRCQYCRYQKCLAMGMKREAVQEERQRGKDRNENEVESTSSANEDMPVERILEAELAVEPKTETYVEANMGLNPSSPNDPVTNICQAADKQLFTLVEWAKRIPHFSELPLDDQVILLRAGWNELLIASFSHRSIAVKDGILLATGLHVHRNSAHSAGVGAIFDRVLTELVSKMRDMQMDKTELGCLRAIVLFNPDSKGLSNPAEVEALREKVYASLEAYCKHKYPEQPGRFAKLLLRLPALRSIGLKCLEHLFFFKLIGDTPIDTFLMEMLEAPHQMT
# Chain of Fatty acid synthase (Homo sapiens) (P49327 whole entry, looked up): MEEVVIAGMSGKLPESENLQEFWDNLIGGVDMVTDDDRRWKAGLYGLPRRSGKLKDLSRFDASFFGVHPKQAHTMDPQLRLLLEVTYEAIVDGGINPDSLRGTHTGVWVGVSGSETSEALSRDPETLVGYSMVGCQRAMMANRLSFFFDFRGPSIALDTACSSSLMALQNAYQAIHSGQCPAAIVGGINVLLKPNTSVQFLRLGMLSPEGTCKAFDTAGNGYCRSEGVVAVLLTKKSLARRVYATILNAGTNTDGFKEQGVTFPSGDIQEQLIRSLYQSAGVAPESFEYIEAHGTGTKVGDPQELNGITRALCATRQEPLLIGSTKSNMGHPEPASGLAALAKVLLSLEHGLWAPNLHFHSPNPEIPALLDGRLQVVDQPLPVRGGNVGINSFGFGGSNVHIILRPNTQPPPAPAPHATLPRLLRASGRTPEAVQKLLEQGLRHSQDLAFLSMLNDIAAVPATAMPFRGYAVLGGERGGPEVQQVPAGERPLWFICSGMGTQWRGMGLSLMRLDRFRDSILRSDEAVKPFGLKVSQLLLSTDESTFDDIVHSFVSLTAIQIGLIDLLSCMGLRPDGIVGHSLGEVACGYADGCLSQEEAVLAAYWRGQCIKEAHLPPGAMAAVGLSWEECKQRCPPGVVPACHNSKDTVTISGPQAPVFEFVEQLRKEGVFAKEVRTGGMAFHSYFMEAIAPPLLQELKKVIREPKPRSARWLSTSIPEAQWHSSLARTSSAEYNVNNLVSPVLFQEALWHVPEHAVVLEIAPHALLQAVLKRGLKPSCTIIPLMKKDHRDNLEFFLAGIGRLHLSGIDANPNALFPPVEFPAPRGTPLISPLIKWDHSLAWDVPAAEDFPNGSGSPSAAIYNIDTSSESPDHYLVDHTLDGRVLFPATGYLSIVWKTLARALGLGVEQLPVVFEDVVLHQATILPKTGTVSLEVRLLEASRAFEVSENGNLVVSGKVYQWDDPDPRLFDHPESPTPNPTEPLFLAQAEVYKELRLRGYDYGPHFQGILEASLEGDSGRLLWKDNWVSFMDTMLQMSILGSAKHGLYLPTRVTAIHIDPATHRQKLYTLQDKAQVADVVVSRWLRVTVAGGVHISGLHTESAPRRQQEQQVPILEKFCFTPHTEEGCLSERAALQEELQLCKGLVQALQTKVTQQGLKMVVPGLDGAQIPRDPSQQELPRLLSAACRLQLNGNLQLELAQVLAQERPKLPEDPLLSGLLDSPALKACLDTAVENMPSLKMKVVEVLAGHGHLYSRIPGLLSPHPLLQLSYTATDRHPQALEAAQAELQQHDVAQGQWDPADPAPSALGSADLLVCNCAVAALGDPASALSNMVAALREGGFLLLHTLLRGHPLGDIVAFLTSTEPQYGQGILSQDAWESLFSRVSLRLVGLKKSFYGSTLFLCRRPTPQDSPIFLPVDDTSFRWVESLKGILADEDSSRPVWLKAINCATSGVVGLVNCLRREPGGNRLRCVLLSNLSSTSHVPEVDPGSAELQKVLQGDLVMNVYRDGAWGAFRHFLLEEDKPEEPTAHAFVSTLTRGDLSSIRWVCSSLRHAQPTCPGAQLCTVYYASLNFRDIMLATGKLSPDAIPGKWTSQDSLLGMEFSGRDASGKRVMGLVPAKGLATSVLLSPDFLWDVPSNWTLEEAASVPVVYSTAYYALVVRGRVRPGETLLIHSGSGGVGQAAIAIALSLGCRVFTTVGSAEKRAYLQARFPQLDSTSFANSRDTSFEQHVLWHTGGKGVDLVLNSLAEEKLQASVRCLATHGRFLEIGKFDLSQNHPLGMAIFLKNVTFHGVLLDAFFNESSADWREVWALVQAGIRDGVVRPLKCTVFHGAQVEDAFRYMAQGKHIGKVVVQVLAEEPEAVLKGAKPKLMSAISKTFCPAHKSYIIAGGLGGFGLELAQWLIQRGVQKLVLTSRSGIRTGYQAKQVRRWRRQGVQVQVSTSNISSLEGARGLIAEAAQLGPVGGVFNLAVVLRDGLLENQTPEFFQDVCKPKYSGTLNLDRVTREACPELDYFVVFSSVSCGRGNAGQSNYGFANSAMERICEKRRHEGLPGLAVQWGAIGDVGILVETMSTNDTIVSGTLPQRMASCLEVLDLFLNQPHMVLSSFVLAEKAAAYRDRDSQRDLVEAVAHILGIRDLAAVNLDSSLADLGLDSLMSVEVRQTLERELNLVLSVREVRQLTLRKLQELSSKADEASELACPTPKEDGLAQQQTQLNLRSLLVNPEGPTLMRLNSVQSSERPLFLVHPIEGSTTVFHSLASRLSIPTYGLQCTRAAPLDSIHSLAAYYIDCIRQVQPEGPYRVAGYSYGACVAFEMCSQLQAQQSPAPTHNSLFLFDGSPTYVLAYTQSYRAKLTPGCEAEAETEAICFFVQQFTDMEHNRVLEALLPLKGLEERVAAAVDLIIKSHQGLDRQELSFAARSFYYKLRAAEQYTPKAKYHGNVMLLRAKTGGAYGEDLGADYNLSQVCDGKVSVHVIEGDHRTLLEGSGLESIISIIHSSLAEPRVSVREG
# Chain of Peroxisome proliferator-activated receptor gamma (Homo sapiens) (P37231 whole entry, looked up, the tested form may be a part): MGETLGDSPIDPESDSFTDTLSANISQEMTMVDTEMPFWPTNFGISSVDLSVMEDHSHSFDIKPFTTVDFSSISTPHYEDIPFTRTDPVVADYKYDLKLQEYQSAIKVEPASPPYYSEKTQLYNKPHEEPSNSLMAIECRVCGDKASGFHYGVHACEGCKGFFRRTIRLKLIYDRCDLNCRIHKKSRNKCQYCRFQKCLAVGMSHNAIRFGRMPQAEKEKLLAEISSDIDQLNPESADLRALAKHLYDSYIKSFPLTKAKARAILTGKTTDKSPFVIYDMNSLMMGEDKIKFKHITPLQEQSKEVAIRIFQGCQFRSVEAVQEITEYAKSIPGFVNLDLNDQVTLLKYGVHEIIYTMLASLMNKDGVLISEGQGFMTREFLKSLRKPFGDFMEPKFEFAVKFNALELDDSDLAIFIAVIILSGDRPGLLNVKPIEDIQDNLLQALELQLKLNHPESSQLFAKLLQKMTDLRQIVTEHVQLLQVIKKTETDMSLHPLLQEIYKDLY
structure (smiles),measurement,setting,value
CNC(=O)CSP(=S)(OC)OC,outcome,[1],inactive
same,outcome,[2],inactive
same,outcome,[3],inactive
same,outcome,[4],inactive
same,outcome,[5],inactive
same,outcome,[6],inactive
same,outcome,[7],inactive
same,outcome,[8],inactive
same,outcome,[9],inactive
same,outcome,[10],inactive
same,outcome,[11],inactive
same,outcome,[12],inactive
same,outcome,[13],inactive
C#CCN1C(=O)COc2cc(F)c(N3C(=O)C4=C(CCCC4)C3=O)cc21,outcome,[1],inactive
same,outcome,[2],inactive
same,outcome,[3],inactive
same,outcome,[4],inactive
same,outcome,[14],inactive
same,outcome,[5],inactive
same,outcome,[6],inactive
same,outcome,[15],inactive
same,outcome,[16],inactive
same,outcome,[17],inactive
same,outcome,[18],inactive
same,outcome,[7],inactive
same,outcome,[8],inactive
same,outcome,[9],inactive
same,outcome,[11],inactive
same,outcome,[12],inactive
same,outcome,[13],inactive
O=S(=O)(O)C(F)(F)C(F)(F)C(F)(F)C(F)(F)C(F)(F)C(F)(F)C(F)(F)C(F)(F)F,outcome,[1],inactive
same,outcome,[2],inactive
same,outcome,[3],inactive
same,outcome,[4],inactive
same,AC50,[9],81.5 µM (active) and 71.8 µM (active) and 73.8 µM (active)
same,outcome,[10],inactive
same,outcome,[11],inactive
same,AC50,[12],18.5 µM (active) and 22.3 µM (active) and 12.3 µM (active)
same,outcome,[12],inactive
same,AC50,[13],84 µM (active)
same,outcome,[13],inactive
COP(=O)(OC)OC=C(Cl)Cl,outcome,[1],inactive
same,outcome,[2],inactive
same,outcome,[3],inactive
same,outcome,[4],inactive
same,outcome,[9],inactive
same,outcome,[10],inactive
same,outcome,[11],inactive
same,outcome,[12],inactive
same,outcome,[13],inactive
O=C(NC(=O)c1c(F)cccc1F)Nc1ccc(OC(F)(F)C(F)OC(F)(F)F)c(Cl)c1 (centres undefined),outcome,[1],inactive
same,outcome,[2],inactive
same,outcome,[3],inactive
same,outcome,[4],inactive
same,outcome,[14],inactive
same,outcome,[5],inactive
same,outcome,[6],inactive
same,outcome,[16],inactive
same,outcome,[17],inactive
same,outcome,[18],inactive
same,outcome,[7],inactive
same,outcome,[8],inactive
same,AC50,[9],8.63 µM (active)
same,outcome,[10],inactive
same,outcome,[11],inactive
same,outcome,[12],inactive
same,outcome,[13],inactive
Clc1ccccc1-c1nnc(-c2ccccc2Cl)nn1,outcome,[1],inactive
same,outcome,[2],inactive
same,outcome,[3],inactive
same,outcome,[4],inactive
same,outcome,[5],inactive
same,outcome,[6],inactive
same,outcome,[7],inactive
same,outcome,[8],inactive
same,AC50,[9],24.7 µM (active)
same,outcome,[11],inactive
same,outcome,[12],inactive
same,outcome,[13],inactive
O=C(O)CCCOc1ccc(Cl)cc1Cl,outcome,[1],inactive
same,outcome,[2],inactive
same,outcome,[3],inactive
same,outcome,[4],inactive
same,outcome,[9],inactive
same,outcome,[10],inactive
same,outcome,[11],inactive
same,outcome,[12],inactive
same,outcome,[13],inactive
N#CN,outcome,[1],inactive
same,outcome,[3],inactive
same,outcome,[4],inactive
same,outcome,[9],inactive
same,outcome,[10],inactive
same,outcome,[11],inactive
same,outcome,[12],inactive
same,outcome,[13],inactive
CC(C)(C)C(O)/C(=C\c1ccc(Cl)cc1Cl)n1cncn1 (centres undefined),outcome,[3],inactive
same,outcome,[4],inactive
same,outcome,[14],inactive
same,outcome,[5],inactive
same,outcome,[6],inactive
same,outcome,[16],inactive
same,outcome,[17],inactive
same,outcome,[18],inactive
same,outcome,[7],inactive
same,outcome,[8],inactive
same,AC50,[9],80.6 µM (active)
same,outcome,[10],inactive
same,AC50,[11],27.5 µM (active)
same,AC50,[12],82.5 µM (active)
same,AC50,[13],27.3 µM (active)
CC1(C)C(C=C(Cl)Cl)C1C(=O)OC(C#N)c1ccc(F)c(Oc2ccccc2)c1 (centres undefined),outcome,[1],inactive
same,outcome,[3],inactive
same,outcome,[4],inactive
same,outcome,[14],inactive
same,outcome,[5],inactive
same,outcome,[6],inactive
same,outcome,[16],inactive
same,outcome,[17],inactive
same,outcome,[18],inactive
same,outcome,[7],inactive
same,outcome,[8],inactive
same,outcome,[9],inactive
same,outcome,[10],inactive
same,outcome,[11],inactive
same,outcome,[12],inactive
same,outcome,[13],inactive
CNC(=O)Oc1cccc(N=CN(C)C)c1,outcome,[3],inactive
same,outcome,[4],inactive
same,outcome,[5],inactive
same,outcome,[6],inactive
same,outcome,[7],inactive
same,AC50,[8],35.9 µM (active)
same,outcome,[9],inactive
same,outcome,[10],inactive
same,outcome,[11],inactive
same,outcome,[12],inactive
same,outcome,[13],inactive
N#Cc1c(Cl)c(Cl)c(Cl)c(C#N)c1Cl,AC50,[1],0.0765 µM (active)
same,outcome,[3],inactive
same,outcome,[4],inactive
same,outcome,[14],inactive
same,outcome,[5],inactive
same,outcome,[6],inactive
same,outcome,[16],inactive
same,outcome,[17],inactive
same,outcome,[18],inactive
same,outcome,[7],inactive
same,outcome,[8],inactive
same,AC50,[9],35.5 µM (active)
same,outcome,[10],inactive
same,outcome,[11],inactive
same,AC50,[12],13.5 µM (active)
same,AC50,[13],65.7 µM (active)
